Test results taken from publication PMC5700166.
Residue numbers refer to the chain shown, from its start.

Assays:
Test in all cases: protein-binding microarray (PBM); PBM: ~300 nM protein, 6 mM HEPES pH 7.8, 80 mM KCl, 0.5 mM EDTA, 0.5 mM EGTA, 6% glycerol, 35 ng/ul poly-dIdC, 1% milk, 1 h, room temperature; Ap Aiptasia and Nv Nematostella (sea anemones) / Co Capsaspora / Aq Amphimedon (sponge) / Dm Drosophila / Hu human; RHD is the Rel homology domain; high values mean tight binding
Settings in all cases: dsDNA, one strand shown
GST-Ap-NF-kB RHD = target: T1, GST-Ap-NF-kB RHD (Exaiptasia pallida (Aiptasia), UniProt A0A913YAJ5 2-422)
T1 sequence: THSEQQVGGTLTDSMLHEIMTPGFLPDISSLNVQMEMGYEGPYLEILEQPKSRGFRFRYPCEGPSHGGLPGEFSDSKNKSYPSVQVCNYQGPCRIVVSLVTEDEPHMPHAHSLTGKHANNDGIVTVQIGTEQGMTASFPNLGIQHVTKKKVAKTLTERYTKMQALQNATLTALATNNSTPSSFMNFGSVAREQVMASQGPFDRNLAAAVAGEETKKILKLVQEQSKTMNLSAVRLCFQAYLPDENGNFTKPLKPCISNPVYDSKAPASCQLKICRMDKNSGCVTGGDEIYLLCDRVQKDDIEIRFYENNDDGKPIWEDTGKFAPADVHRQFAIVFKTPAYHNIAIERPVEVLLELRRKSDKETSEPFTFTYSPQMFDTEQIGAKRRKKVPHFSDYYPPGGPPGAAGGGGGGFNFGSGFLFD

[1] = target: T2, GST-Nv-NF-kB (Cys allele) (Nematostella vectensis, UniProt E5G601 2-411)
T2 sequence: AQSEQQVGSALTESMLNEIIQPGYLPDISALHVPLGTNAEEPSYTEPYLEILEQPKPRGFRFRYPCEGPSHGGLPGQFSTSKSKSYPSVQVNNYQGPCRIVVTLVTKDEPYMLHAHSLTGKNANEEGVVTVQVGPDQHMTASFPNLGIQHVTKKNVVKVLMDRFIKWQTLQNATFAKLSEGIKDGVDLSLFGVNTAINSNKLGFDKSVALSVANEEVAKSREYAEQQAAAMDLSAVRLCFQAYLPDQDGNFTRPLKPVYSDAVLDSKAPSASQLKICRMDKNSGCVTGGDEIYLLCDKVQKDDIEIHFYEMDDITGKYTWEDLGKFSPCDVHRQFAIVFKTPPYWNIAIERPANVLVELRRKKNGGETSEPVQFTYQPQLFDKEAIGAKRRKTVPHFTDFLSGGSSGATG

[2] = target: T3, GST-Nv-NF-kB (Ser allele) (Nematostella vectensis, UniProt A7UNT2 2-411)
T3 sequence: T2 sequence with Q21R, C66S, S207N, E215Q, V217A, E225K, A268E, D399E

GST-Co-NF-kB = target: T4, GST-Co-NF-kB (Capsaspora owczarzaki, UniProt F1ARL5 200-546)
T4 sequence: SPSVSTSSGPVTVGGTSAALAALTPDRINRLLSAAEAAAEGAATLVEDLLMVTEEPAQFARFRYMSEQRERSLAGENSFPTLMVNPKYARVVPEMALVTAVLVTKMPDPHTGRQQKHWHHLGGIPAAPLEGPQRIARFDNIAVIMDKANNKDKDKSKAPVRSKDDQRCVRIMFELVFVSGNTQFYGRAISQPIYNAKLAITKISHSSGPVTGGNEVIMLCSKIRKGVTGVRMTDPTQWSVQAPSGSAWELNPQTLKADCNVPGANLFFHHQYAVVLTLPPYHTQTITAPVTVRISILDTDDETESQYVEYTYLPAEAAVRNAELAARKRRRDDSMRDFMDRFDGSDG

GST-Dm-Relish = target: T5, GST-Dm-Relish (Drosophila melanogaster, UniProt Q94527 99-473)
T5 sequence: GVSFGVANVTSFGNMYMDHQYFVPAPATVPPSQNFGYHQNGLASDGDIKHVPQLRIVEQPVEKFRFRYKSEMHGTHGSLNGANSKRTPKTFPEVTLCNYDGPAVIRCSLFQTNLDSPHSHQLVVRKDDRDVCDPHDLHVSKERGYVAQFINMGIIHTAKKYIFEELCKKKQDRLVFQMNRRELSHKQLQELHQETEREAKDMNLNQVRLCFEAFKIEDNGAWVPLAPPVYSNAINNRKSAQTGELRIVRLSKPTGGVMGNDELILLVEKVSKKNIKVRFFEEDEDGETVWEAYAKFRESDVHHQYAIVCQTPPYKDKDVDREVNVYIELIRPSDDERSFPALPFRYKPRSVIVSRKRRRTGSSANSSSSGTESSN

GST-Aq-NF-kB = target: T6, GST-Aq-NF-kB (Amphimedon queenslandica, UniProt A9Y5G7 2-389)
T6 sequence: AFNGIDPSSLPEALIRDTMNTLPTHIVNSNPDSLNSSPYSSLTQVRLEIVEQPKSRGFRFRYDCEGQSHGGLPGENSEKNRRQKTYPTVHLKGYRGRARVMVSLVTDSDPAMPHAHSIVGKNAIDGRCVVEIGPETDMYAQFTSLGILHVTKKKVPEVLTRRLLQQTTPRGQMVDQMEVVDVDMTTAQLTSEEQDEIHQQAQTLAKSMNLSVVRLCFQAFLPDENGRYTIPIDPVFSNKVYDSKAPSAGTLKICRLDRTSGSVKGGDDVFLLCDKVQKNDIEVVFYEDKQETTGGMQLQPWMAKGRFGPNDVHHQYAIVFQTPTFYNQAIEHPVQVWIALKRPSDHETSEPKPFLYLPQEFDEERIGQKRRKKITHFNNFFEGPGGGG

GST-Hu-p50 = GST-Hu-p50 (Homo sapiens, UniProt P19838 7-356)
Sequence of GST-Hu-p50 (P19838 7-356): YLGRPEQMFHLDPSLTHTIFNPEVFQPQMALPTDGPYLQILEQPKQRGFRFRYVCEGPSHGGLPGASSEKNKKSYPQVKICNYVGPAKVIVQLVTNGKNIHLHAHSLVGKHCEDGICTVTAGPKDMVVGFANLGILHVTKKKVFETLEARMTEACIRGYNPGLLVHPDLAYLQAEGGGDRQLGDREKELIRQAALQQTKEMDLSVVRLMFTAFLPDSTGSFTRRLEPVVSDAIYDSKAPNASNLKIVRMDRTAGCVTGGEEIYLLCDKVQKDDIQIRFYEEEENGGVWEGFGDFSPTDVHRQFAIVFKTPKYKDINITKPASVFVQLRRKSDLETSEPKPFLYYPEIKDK

Sequence	binding signal (GST-Ap-NF-kB RHD)	binding signal [1]	binding signal [2]	binding signal (GST-Co-NF-kB)	binding signal (GST-Dm-Relish)	binding signal (GST-Aq-NF-kB)	binding signal (GST-Hu-p50)
CCGATTAACATCAGGGAGTTTTATGATGTTAATCGGGTCTTGATTCGCTTGACGCTGCTG	5.33 z-score	7.35 z-score	6.78 z-score	2.72 z-score	5.65 z-score	6.93 z-score	5.8 z-score
CCGATTAACATCACGTACTTCCCTGATGTTAATCGGGTCTTGATTCGCTTGACGCTGCTG	1.66 z-score	1.92 z-score	1.78 z-score	1.1 z-score	7.92 z-score	3.04 z-score	1.38 z-score
CCGATTAACATCAGATTTTCCCATGATGTTAATCGGGTCTTGATTCGCTTGACGCTGCTG	3.85 z-score	5.14 z-score	6.26 z-score	5 z-score	1.26 z-score	4.25 z-score	3.82 z-score
CCGATTAACATCAAAGCTTCCCCTGATGTTAATCGGGTCTTGATTCGCTTGACGCTGCTG	5.17 z-score	6.28 z-score	7.74 z-score	7.56 z-score	3.8 z-score	4.64 z-score	5.4 z-score
CCGATTAACATCAAATCATTCCCTGATGTTAATCGGGTCTTGATTCGCTTGACGCTGCTG	1.6 z-score	3.39 z-score	3.1 z-score	3.4 z-score	1.31 z-score	4.36 z-score	1.78 z-score
CCGATTAACATCAAACTTCCCCATGATGTTAATCGGGTCTTGATTCGCTTGACGCTGCTG	6.34 z-score	7.12 z-score	7.9 z-score	7.04 z-score	5.5 z-score	6.28 z-score	5.87 z-score
CCGATTAACATCAAATGCCCCCCTGATGTTAATCGGGTCTTGATTCGCTTGACGCTGCTG	5.13 z-score	4.38 z-score	3.91 z-score	5.28 z-score	4.71 z-score	5.31 z-score	4.49 z-score
CCGATTAACATCAGATATCCCCCTGATGTTAATCGGGTCTTGATTCGCTTGACGCTGCTG	7.25 z-score	6.62 z-score	7.52 z-score	6.39 z-score	5.78 z-score	5.89 z-score	5.59 z-score
CCGATTAACATCAAAATCCCGGGTGATGTTAATCGGGTCTTGATTCGCTTGACGCTGCTG	3.32 z-score	2.32 z-score	2.26 z-score	1.42 z-score	6.58 z-score	3.23 z-score	3.3 z-score
CCGATTAACATCAAAAAAACCCCTGATGTTAATCGGGTCTTGATTCGCTTGACGCTGCTG	9.17 z-score	10 z-score	9.69 z-score	3.62 z-score	9.78 z-score	8.79 z-score	7.76 z-score
CCGATTAACATCAGAAAACCCCATGATGTTAATCGGGTCTTGATTCGCTTGACGCTGCTG	6.36 z-score	5.53 z-score	4.86 z-score	1.75 z-score	8.35 z-score	5.03 z-score	5.88 z-score
CCGATTAACATCAAAAAGACCCCTGATGTTAATCGGGTCTTGATTCGCTTGACGCTGCTG	4.67 z-score	4.44 z-score	3.31 z-score	1.92 z-score	6.3 z-score	5.55 z-score	4.67 z-score
CCGATTAACATCAAAAAGCCCCCTGATGTTAATCGGGTCTTGATTCGCTTGACGCTGCTG	7.94 z-score	9.31 z-score	7.92 z-score	3.86 z-score	9.41 z-score	8.57 z-score	7.23 z-score
CCGATTAACATCAGGGGGTTTCATGATGTTAATCGGGTCTTGATTCGCTTGACGCTGCTG	8.25 z-score	7.15 z-score	7.35 z-score	2.56 z-score	8.76 z-score	6.59 z-score	6.6 z-score
CCGATTAACATCACGGGGAAAACTGATGTTAATCGGGTCTTGATTCGCTTGACGCTGCTG	7.27 z-score	7.6 z-score	9.43 z-score	10.2 z-score	5.68 z-score	5.55 z-score	5.8 z-score
CCGATTAACATCAGGGGATGTACTGATGTTAATCGGGTCTTGATTCGCTTGACGCTGCTG	4.43 z-score	4.79 z-score	5.58 z-score	3.02 z-score	9.92 z-score	5.33 z-score	4.4 z-score
CCGATTAACATCAGAGATTCCCCTGATGTTAATCGGGTCTTGATTCGCTTGACGCTGCTG	8.42 z-score	9.61 z-score	10.1 z-score	6.66 z-score	6.36 z-score	7.04 z-score	6.76 z-score
CCGATTAACATCAGGGAATTCCCTGATGTTAATCGGGTCTTGATTCGCTTGACGCTGCTG	12 z-score	12.7 z-score	11.4 z-score	7.25 z-score	10 z-score	12.2 z-score	7.9 z-score
CCGATTAACATCACAACTCCCCCTGATGTTAATCGGGTCTTGATTCGCTTGACGCTGCTG	5.84 z-score	4.69 z-score	5.89 z-score	6.16 z-score	3.67 z-score	5.15 z-score	5.55 z-score
CCGATTAACATCACAAATTACCCTGATGTTAATCGGGTCTTGATTCGCTTGACGCTGCTG	3.66 z-score	5.32 z-score	5.44 z-score	3.35 z-score	3.01 z-score	4.95 z-score	4.07 z-score
CCGATTAACATCAGGGAATCTACTGATGTTAATCGGGTCTTGATTCGCTTGACGCTGCTG	2.43 z-score	3.44 z-score	3.68 z-score	1.94 z-score	4.76 z-score	4.82 z-score	2.96 z-score
CCGATTAACATCAAGATTCCCCTTGATGTTAATCGGGTCTTGATTCGCTTGACGCTGCTG	7.59 z-score	10 z-score	10.8 z-score	5.46 z-score	6.62 z-score	6.39 z-score	7.18 z-score
CCGATTAACATCAGATATTCCCCTGATGTTAATCGGGTCTTGATTCGCTTGACGCTGCTG	7.71 z-score	9.63 z-score	8.71 z-score	8.17 z-score	5.36 z-score	7.31 z-score	5.94 z-score
CCGATTAACATCAGACATCCCCCTGATGTTAATCGGGTCTTGATTCGCTTGACGCTGCTG	5.54 z-score	5.65 z-score	5.36 z-score	3.71 z-score	5.06 z-score	5.17 z-score	4.88 z-score
